This passage reports composite z-score and z-score results from PubChem BioAssay.

Activity calls are given as the source filed them.

The nature of assay [1]: small molecules captured by biotinylated probe aFSTL3 – biochemical, small-molecule microarray, fluorescence 635/667, stem cell growth factor project, primary screen (AID 1064).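 Also: measures binding of the biotinylated anti-FSTL3 antibody to printed compounds.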 To be noted: higher = more signal.
Assay [2] can be described thus: binders from COS7 lysate, DM2A8 probe, primary screen, torsin A project, cell lysate, small-molecule microarray, fluorescence 635/667 (AID 1065). To be noted: higher = more signal, COS7 lysate expressing mutant human TOR1A.
The nature of assay [3]: small molecules captured by biotinylated probe aFGF2 – biochemical, small-molecule microarray, fluorescence 635/667, stem cell growth factor project, primary screen (AID 1067).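 Also: measures binding of biotinylated aFGF2 protein to printed compounds on slides; z-score merges feature fluorescence and signal-to-noise across triplicate slides.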 Conditions: higher = more signal.
The nature of assay [4]: small molecules captured by biotinylated probe aFGF10 – biochemical, small-molecule microarray, fluorescence 635/667, stem cell growth factor project, primary screen (AID 1071).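 Also: score merges 667 nm spot intensity and signal to noise from triplicate slides.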 Conditions: higher = more signal.
In assay [5] the target is Neurogenic locus notch homolog protein 2 (Homo sapiens) (UniProt Q04721). As to the kind of experiment: small molecules binding Notch2 protein – biochemical, small-molecule microarray, 635 nm fluorescence, stem cell growth factors, primary screen (AID 1073). To be noted: higher = more signal.
Assay [6] has as its target Pro-neuregulin-1, membrane-bound isoform (Homo sapiens) (UniProt Q02297). As to the kind of experiment: small molecules binding neuregulin-1 protein – biochemical, small-molecule microarray, fluorescence 635/667, psychiatric disease protein project, primary screen (AID 1075).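 Also: score combines 667 nm spot fluorescence with signal to noise.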 To be noted: NRG1 binding, 635 nm fluorescence, higher = more signal.
Assay [7] concerns Neuregulin-1 EGF-like domain. The experiment in a line: small molecules binding NRG1 EGF domain – biochemical, small-molecule microarray, 635 nm fluorescence, primary screen (AID 1081).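 Also: binding of the protein to compounds printed on small-molecule microarray slides.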 Conditions: higher = more signal.
A short description of assay [8]: FRG1 expression reporter modulators in myotubes – cell-based, C2C12 myotubes, firefly/Renilla luciferase, luminescence, FRG1 inhibition for FSHD, primary screen (AID 1084). To be noted: FRG1 promoter luciferase, higher = more signal, called active from +8 up or from −8 down.
A short description of assay [9]: small molecules captured by biotinylated probe aFST – biochemical, small-molecule microarray, fluorescence 635/667, stem cell growth factor project, primary screen (AID 1086).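 Also: score merges 667 nm fluorescence with signal-to-noise of each printed compound spot.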 Conditions: higher = more signal.
A short description of assay [10]: binders of probe aHhip on microarray, primary screen, stem cell growth factor project, biochemical, small-molecule microarray, fluorescence 635/667 (AID 1087).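 Also: score merges spot fluorescence at 667nm with spot signal to noise ratio.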 Conditions: higher = more signal.
In assay [11] the test system is PRMT1 (protein arginine N-methyltransferase 1). The experiment in a line: small molecules binding arginine methyltransferase PRMT1 – biochemical, small-molecule microarray, 635 nm fluorescence, primary screen (AID 1088).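 Also: binding of Prmt1 protein to compounds spotted on small-molecule microarray slides.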 To be noted: higher = more signal.
Assay [12] is described as follows: growth effects on S. cerevisiae YJM789 – YJM789 clinical isolate, OD600, 24 h, basal, primary screen (AID 1089).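 Also: growth of clinical yeast isolate S. cerevisiae YJM 789 seeded 1000 cells per well; test concentration not given here.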 Conditions: higher = more signal, called active from +8 up or from −8 down.
The nature of assay [13]: S. pombe growth modifiers, basal conditions – strain 972, OD600, 24 h, no modulator, primary screen (AID 1090).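 Also: basal condition with compound alone and no growth modifier present; test concentration not given here.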 Conditions: S. pombe 972 growth, higher = more signal, called active from +8 up or from −8 down.
Assay [14] is described as follows: budding yeast growth modifiers under rapamycin – strain BY4716, OD600, 96 h, primary screen (AID 1091). Also: test concentration not given here. To be noted: S. cerevisiae BY4716 + rapamycin, higher = more signal, called active from +8 up or from −8 down.
For assay [15], the target named is Torsin-1A-interacting protein 2 (Homo sapiens) (UniProt Q8NFQ8). As to the kind of experiment: small molecules binding lysate-expressed LULL1 – cell lysate, human LULL1 lysate, 635/667 nm fluorescence, primary screen (AID 1092).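 Also: probe is lysate of COS7 cells overexpressing human LULL1; score merges per-feature 667 nm fluorescence with signal-to-noise.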 To be noted: small-molecule microarray, hLULL1 lysate binding, 635 nm fluorescence; higher = more signal.
Chain of Torsin-1A-interacting protein 2 (Homo sapiens) (Q8NFQ8 whole entry, looked up): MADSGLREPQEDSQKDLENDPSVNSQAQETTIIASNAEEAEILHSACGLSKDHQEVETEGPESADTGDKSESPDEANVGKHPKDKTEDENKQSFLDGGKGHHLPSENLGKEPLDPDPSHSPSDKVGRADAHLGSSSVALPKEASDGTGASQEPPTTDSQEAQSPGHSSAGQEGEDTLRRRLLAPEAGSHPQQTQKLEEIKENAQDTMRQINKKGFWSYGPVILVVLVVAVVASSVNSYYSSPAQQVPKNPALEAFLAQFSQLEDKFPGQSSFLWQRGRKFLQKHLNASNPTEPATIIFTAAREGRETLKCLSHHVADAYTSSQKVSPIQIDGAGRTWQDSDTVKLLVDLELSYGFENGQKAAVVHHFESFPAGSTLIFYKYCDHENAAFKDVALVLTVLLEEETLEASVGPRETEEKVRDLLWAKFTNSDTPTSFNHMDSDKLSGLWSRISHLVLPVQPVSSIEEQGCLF
The nature of assay [16]: optical density change of DRC41 E. coli – strain DRC41, OD650, 24 h, E. coli filamentation project, primary screen (AID 1093).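 Also: MC1000 strain lacking acrAB efflux and sulA so SOS filamentation is blocked; test concentration not given here.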 Conditions: E. coli DRC41 growth, higher = more signal, called active from +8 up or from −8 down.
The nature of assay [17]: probe aLefty2 binding to arrayed compounds – biochemical, biotinylated probe, 635/667 nm fluorescence, primary screen (AID 1094).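 Also: score merges spot fluorescence near 667 nm with spot signal-to-noise ratio.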 To be noted: small-molecule microarray, higher = more signal.
Assay [18] deals with Noggin (protein binding on small-molecule microarray). As to the kind of experiment: small molecules binding Noggin protein – biochemical, 635/667 nm fluorescence, primary screen (AID 1095).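 Also: score merges 667 nm feature fluorescence with signal to noise over triplicate slides.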 To be noted: 635 nm fluorescence, higher = more signal.
For assay [19], the target named is Neurogenic locus notch homolog protein 3 (Homo sapiens) (UniProt Q9UM47). As to the kind of experiment: small molecules binding NOTCH3 protein – biochemical, 635/667 nm fluorescence, primary screen (AID 1096). To be noted: small-molecule microarray, 635 nm fluorescence, higher = more signal.
Chain of Neurogenic locus notch homolog protein 3 (Homo sapiens) (Q9UM47 whole entry, looked up): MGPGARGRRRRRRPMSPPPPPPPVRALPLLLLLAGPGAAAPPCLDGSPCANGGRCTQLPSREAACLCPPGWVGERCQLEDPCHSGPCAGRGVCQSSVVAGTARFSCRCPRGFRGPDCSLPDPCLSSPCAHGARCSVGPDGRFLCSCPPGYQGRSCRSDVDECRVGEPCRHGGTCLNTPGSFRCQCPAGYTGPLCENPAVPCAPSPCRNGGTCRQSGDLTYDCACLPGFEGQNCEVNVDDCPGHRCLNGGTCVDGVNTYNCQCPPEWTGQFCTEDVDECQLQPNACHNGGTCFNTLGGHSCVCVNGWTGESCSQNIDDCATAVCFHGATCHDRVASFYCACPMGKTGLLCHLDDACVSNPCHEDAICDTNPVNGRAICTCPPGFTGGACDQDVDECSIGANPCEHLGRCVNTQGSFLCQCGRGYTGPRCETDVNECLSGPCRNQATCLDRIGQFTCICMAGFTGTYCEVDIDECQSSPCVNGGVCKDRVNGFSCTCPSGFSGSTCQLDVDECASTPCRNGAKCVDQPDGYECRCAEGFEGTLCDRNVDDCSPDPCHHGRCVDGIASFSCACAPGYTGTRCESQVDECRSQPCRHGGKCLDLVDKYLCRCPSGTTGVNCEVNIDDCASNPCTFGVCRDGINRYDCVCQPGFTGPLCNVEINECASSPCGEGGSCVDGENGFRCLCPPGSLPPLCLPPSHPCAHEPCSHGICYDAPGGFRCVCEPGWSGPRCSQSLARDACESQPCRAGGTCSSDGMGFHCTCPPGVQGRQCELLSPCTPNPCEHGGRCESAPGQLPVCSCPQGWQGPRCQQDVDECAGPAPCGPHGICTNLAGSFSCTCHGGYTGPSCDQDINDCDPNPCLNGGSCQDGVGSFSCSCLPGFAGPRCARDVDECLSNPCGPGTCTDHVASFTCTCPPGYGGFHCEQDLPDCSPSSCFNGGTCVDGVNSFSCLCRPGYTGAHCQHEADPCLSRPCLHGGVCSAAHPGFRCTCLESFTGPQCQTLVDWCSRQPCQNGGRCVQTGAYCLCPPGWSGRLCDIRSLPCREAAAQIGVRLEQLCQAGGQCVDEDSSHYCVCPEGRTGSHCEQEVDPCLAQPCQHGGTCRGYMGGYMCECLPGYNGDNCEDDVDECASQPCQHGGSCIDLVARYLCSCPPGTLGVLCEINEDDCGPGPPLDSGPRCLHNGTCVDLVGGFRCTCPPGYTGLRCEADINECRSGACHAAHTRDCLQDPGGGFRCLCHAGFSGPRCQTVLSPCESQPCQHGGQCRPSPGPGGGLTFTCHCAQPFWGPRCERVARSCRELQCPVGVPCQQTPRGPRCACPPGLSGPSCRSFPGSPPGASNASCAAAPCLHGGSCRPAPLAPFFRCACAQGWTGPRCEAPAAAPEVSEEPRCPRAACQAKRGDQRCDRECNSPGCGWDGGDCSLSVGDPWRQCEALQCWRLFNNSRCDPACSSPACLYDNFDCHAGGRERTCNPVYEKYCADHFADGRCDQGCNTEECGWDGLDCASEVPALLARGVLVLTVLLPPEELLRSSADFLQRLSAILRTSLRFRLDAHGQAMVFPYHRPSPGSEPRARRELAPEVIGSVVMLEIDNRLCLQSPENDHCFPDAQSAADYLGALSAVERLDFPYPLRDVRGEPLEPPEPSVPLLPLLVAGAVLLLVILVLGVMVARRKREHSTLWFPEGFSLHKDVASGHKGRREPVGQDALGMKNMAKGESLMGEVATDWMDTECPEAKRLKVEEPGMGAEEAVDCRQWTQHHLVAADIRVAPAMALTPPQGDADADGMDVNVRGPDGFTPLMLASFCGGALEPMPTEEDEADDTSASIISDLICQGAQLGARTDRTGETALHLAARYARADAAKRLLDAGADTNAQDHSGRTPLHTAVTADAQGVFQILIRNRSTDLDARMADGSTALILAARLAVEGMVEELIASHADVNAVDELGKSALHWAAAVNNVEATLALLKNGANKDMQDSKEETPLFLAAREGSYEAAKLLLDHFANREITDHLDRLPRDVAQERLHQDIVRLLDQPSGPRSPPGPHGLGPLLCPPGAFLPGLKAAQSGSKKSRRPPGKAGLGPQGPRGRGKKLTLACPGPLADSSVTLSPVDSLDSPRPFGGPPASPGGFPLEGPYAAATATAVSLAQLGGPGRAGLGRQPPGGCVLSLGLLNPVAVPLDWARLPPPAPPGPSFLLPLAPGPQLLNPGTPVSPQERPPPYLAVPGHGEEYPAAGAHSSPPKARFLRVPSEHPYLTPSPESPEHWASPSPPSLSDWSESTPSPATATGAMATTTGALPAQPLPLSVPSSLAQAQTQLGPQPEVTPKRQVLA
Assay [20] is described as follows: probe aEGFR binding to arrayed compounds – biochemical, biotinylated probe, 635/667 nm fluorescence, primary screen (AID 1097).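 Also: probe is a biotinylated anti-EGFR antibody binding compounds printed on slides; score combines fluorescence near 667 nm and signal to noise of each spot.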 To be noted: small-molecule microarray, higher = more signal.

Chain of Pro-neuregulin-1, membrane-bound isoform (Homo sapiens) (Q02297 whole entry, looked up, the tested form may be a part, canonical isoform): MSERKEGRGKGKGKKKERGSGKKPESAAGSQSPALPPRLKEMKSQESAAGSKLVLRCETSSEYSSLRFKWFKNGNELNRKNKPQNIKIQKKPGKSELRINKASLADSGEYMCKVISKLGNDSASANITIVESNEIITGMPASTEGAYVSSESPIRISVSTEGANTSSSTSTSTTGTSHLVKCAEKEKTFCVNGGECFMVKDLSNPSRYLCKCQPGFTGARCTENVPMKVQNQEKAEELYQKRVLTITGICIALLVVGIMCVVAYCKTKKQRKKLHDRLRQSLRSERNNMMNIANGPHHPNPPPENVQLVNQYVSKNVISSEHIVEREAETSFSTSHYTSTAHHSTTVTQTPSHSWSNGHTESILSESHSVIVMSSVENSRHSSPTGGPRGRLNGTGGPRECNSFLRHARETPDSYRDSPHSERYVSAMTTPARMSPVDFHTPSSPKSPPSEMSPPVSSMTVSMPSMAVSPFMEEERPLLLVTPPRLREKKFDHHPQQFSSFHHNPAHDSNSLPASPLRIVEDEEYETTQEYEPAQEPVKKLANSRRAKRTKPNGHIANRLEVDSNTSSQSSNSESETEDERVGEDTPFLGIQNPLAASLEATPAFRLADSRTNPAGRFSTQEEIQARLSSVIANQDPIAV

With `COC(=O)C(CC#Cc1ccc2c(c1)[C@]1(C(=O)N2)[C@H](C(=O)Nc2nc3ccccc3s2)[C@H]2C(=O)O[C@H](c3ccccc3)[C@H](c3ccccc3)N2[C@@H]1c1ccccc1OCCO)C(=O)OC`, the composite z-score in assay [1] was 0.0102; in assay [2] it was 0.628; in [3], 0.0941; in assay [4] it was 1.12; in [5] it was 1.26; in assay [6], 1.07. The composite z-score was 1.31 in [7]; 0.709 in assay [9]; -0.0296 in assay [10]; 1.55 in [11]; 2.69 in [15]; 0.0293 in assay [17]. For the same molecule, the composite z-score in assay [18] is 0.485; in [19], 1.08; in assay [20], -0.0244. Further, the z-score was 1.43 (inactive) in [8]; 1.35 (inactive) in assay [12]; 1.12 (inactive) in assay [13]; 1.39 (inactive) in assay [14]; -0.404 (inactive) in [16].

Regarding `CCOC(=O)C[C@H]1[C@H](OC(=O)c2ccccc2-c2ccccc2)[C@@H](NC(=O)CC(C)C)c2cc(OCCCO)ccc2N1C(=O)Cc1ccc(OC)cc1`, the composite z-score in [1] was -0.259; in [2], 0.43; in assay [3] it was -0.104; in assay [4], 0.225; in assay [5], 0.135; in [6], 0.173. For the same molecule, the composite z-score in assay [7] was -0.155; in assay [9] it was 0.327; in assay [10], -0.199; in assay [11], 0.395; in assay [15], 0.472; in [17] it was -0.103. Further, the composite z-score in [18] was 0.356; in assay [19], -0.23; in assay [20] it was -0.111. Also, the z-score is 0.506 (inactive) in [8]; -0.454 (inactive) in assay [12]; 0.109 (inactive) in assay [13]; 0.146 (inactive) in assay [14]; -0.853 (inactive) in assay [16].

Take `C=CCOC(=O)[C@H]1[C@@H]2C(=O)O[C@@H](c3ccccc3)[C@@H](c3ccccc3)N2[C@@H](c2ccc(OCCOC(=O)[C@@H]3C[C@@H]4C(=O)N[C@@H](CCCCNC(C)=O)C(=O)N4[C@@H]3c3ccc(O)cc3)cc2)[C@]12C(=O)Nc1ccccc12`: the composite z-score in assay [1] was -0.475; in assay [2] it was 0.973; in [3] it was -0.0512; in assay [4], 0.483; in [5] it was 0.795; in assay [6] it was 1.26. Moreover, the composite z-score in assay [7] was 1.32; in assay [9], -0.0579; in [10] it was 0.0176; in assay [11] it was 1.54; in [15] it was 2.6; in [17], 0.0025. Moreover, the composite z-score is 1.14 in assay [18], 1.08 in assay [19] and -0.0625 in assay [20]. Moreover, the z-score in assay [8] was 0.159 (inactive); in assay [12], 1.7 (inactive); in [13] it was -0.133 (inactive); in assay [14], 3.53 (inactive); in [16], -0.264 (inactive).

With `CCCc1cc2c(n1Cc1cc(F)cc(F)c1)C(C)C1CN(C(=O)c3ccccc3)C(C)(C(=O)OC)C21` (stereo not given), the composite z-score worked out at 1.25 in [1]; 1.77 in [2]; 0.256 in assay [3]; 0.426 in assay [4]; 1.71 in assay [5]; 1.62 in assay [6]. For the same molecule, the composite z-score amounted to 1.18 in [7]; 1.58 in [9]; 0.441 in assay [10]; 0.497 in [11]; 3.11 in assay [15]; 1.02 in [17]. Further, the composite z-score is -0.266 in [18], 1.03 in [19] and 0.249 in assay [20]. The z-score in [8] is 0.0046 (inactive); in assay [12], 0.149 (inactive); in assay [13], 0.744 (inactive); in assay [14] it was 0.734 (inactive); in assay [16], -0.738 (inactive).

Take `C[N+](C)(C)CCCCNC(=O)[C@H]1C[C@H]2C(=O)N3CCC[C@H]3C(=O)N2[C@H]1c1cccc(OCCO)c1`: the composite z-score in assay [1] was 0.397; in [2], 0.442; in assay [3] it was -0.154; in assay [4], -0.194; in assay [5], -0.568; in assay [6], -0.235. Besides, the composite z-score came to 0.807 in assay [7]; 0.412 in assay [9]; 0.0053 in assay [10]; 0.0394 in assay [11]; 0.889 in assay [15]; 0.0459 in [17]. Also, the values for the composite z-score in [18], in assay [19] and in assay [20] were 1.52, 0.0378 and -0.185, respectively. Moreover, the z-score in [8] is 2.19 (inactive); in assay [12], 0.573 (inactive); in [13], -0.0177 (inactive); in assay [14], -1.09 (inactive); in assay [16], 0.51 (inactive).
